The structures appear in SMILES notation. Results filed as inconclusive are left out. Where a call stands in place of a potency, no number is given. Activity calls are given as the source filed them. Unless noted, calls follow the shape of the dose curve; as a rule, active = well fitted inhibition curve with a large enough effect; inconclusive = small, poorly fitted or top-dose-only effect; inactive = no such curve, though single readings can be large or run the other way.

Chain of Tyrosine-protein phosphatase non-receptor type substrate 1 (Homo sapiens) + Leukocyte surface antigen CD47 (Homo sapiens) (P78324 whole entry, looked up, the tested form may be a part): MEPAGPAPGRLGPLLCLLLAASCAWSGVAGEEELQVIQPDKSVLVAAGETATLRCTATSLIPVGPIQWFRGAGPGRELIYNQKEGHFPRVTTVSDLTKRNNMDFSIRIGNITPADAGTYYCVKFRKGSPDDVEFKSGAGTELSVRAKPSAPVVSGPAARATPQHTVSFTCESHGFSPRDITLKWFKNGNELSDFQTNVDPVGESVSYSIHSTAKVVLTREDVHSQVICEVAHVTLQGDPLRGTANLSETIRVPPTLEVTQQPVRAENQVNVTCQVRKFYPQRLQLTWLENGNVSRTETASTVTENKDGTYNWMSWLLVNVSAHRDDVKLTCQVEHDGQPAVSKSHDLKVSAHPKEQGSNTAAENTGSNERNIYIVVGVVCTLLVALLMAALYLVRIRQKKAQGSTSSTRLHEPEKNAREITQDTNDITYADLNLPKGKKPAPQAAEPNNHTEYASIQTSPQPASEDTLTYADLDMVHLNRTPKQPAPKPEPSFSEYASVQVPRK
Chain of Tyrosine-protein phosphatase non-receptor type substrate 1 (Homo sapiens) + Leukocyte surface antigen CD47 (Homo sapiens) (Q08722 whole entry, looked up, the tested form may be a part): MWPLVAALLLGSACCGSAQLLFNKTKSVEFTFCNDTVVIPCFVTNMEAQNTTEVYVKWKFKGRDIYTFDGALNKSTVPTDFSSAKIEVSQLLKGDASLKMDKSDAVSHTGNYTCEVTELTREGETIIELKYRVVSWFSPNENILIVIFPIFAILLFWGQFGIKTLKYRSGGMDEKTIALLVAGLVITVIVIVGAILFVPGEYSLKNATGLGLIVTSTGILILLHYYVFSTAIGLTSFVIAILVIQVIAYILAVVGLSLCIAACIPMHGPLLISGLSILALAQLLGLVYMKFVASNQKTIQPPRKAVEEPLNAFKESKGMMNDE

In the first test the target is Atrial natriuretic peptide receptor 2 (Homo sapiens) (UniProt P20594). Kind of test: Natriuretic polypeptide receptor (hNpr2) antagonism - Pilot subtype selectivity assay (AID 1347050; calls by dose curve). Conditions: NPR2-expressing cells, cGMP antagonist-mode read-out; series mostly up to 38.3 µM. A digest of the protocol: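 Antagonist mode: compounds (LOPAC1280, seven 1:5 dilutions) added 30 min before 1 nM hNppC stimulation of hNpr2-HEK293 cGMP-sensor cells; luminescence read before and 20 min after agonist at ambient temperature.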
Chain of Atrial natriuretic peptide receptor 2 (Homo sapiens) (P20594 whole entry, looked up): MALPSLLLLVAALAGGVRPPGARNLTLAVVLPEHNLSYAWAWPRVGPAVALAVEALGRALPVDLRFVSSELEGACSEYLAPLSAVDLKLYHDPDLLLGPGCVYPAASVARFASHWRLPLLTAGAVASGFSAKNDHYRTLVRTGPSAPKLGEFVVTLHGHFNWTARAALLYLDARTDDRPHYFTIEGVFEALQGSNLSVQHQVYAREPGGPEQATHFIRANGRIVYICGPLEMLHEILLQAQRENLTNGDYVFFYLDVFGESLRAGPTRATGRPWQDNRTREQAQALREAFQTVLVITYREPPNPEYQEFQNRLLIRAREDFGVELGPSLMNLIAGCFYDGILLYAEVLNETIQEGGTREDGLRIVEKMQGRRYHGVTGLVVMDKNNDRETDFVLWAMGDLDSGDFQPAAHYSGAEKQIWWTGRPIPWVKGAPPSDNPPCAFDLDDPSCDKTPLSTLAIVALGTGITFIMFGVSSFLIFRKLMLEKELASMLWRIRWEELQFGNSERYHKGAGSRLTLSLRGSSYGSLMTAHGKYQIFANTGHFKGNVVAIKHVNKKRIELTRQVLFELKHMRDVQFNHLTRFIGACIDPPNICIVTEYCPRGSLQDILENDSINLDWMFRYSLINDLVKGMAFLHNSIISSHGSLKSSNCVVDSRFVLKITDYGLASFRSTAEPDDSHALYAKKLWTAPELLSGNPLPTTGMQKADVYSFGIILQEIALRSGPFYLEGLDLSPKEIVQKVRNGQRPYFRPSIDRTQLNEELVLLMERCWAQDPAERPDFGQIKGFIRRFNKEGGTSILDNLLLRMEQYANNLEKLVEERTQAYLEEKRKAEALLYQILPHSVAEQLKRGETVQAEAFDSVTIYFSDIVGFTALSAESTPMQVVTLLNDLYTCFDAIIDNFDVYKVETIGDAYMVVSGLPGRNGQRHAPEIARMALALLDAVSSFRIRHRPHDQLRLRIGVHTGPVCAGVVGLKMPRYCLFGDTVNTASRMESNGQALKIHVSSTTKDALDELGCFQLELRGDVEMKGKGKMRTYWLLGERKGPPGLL
With `NCc1cc(=O)[nH]o1`, the Potency result is “inactive”.

For the compound `Clc1cnc(Oc2ccc(Oc3ncc(Cl)cc3Cl)cc2)c(Cl)c1`, the Potency result is “inactive”.

For `NC(CP(=O)(O)O)C(=O)O` (centres undefined), the Potency entry is “inactive”.

Turning to `CNCCc1ccc(O)c(O)c1`, the Potency entry is “inactive”.

Turning to `O=C(O)CC[N+](=O)[O-]`, the Potency result is “inactive”.

In the case of `c1ccc2sc(C3(N4CCCCC4)CCCCC3)cc2c1`, the Potency entry was “inactive”.

With `NC(CCP(=O)(O)O)C(=O)O` (centres undefined), the Potency entry is “inactive”.

As to `C[C@@H]1O[C@H](C[N+](C)(C)C)C[C@H]1O`, the Potency result was “inactive”.

In the case of `NCCc1c[nH]c2ccccc12`, the Potency entry was “inactive”.

For `NC(=NCCC[C@H](N)C(=O)O)N[N+](=O)[O-]`, the Potency result was “inactive”.

Consider `COc1cc(C(O)CN)ccc1O` (centres undefined), for which the Potency result is “inactive”.

As for `CC(C)Oc1cccnc1N(C)C1CCN(Cc2ccccc2)CC1`, the Potency result was “inactive”.

`C[C@]12CCC3C(CC[C@H]4C[C@H](O)CC[C@]34C)C1CC[C@@H]2C(=O)CO` (some centres undefined): the Potency result was “inactive”.

As for `Cn1cnc(CCN)c1`, the Potency entry is “inactive”.

For the compound `C=CCN1CC[C@]23CCCCC2[C@H]1Cc1ccc(O)cc13` (some centres undefined), the Potency entry is “inactive”.

For `NCCc1c[nH]c2ccc(O)cc12`, the Potency result is “inactive”.

`O=C(O)Cc1cnc[nH]1`: the Potency entry is “inactive”.

Take `CS(=N)(=O)CC[C@H](N)C(=O)O` (some centres undefined): the Potency entry was “inactive”.

`NC1CCc2cc(O)c(O)cc2C1` (centres undefined): the Potency result is “inactive”.

In the case of `CCCN(CCC)C1CCc2ccc(O)cc2C1` (centres undefined), the Potency entry is “inactive”.

As for `NC(N)=NOCCC(N)C(=O)O` (centres undefined), the Potency entry is “inactive”.

Consider `CCCN(CCC)[C@@H]1CCc2ccc(O)cc2C1`, for which the Potency entry was “inactive”.

Turning to `Cc1nccc2c1[nH]c1ccccc12`, the Potency entry is “inactive”.

With `C[N+]1(C)C2CCC1CC(OC(=O)C(CO)c1ccccc1)C2` (centres undefined), the Potency entry is “inactive”.

Tested on in another test: not listed separately
Kind of test: NS1 protein of Zika virus - qHTS assay to identify small molecule inhibitors in human HEK 293 cells (AID 1347053). Also: nearly all actives have a fitted effect of over 55% in size. The settings on record: HEK293 ZIKV MR766 infection, NS1 TR-FRET, 24 h; series mostly up to 46.1 µM. A digest of the protocol:
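Compound-treated (1 h pre-infection) HEK 293 cells infected with ZIKV MR766, MOI = 0.5; after 24 h at 37 C, NS1 read by TR-FRET; data normalized to uninfected and infected controls.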
For `NCc1cc(=O)[nH]o1`, the Potency result is “inactive”.

Consider `NC(CP(=O)(O)O)C(=O)O` (centres undefined), for which the Potency entry is “inactive”.

`O=C(O)CC[N+](=O)[O-]`: the Potency entry was “inactive”.

`Fc1cc(Br)ccc1CBr`: the Potency entry was “inactive”.

Take `c1ccc2sc(C3(N4CCCCC4)CCCCC3)cc2c1`: the Potency entry was “inactive”.

Regarding `O=S(=O)(c1ccc(Cl)cc1)c1ccc(Cl)cc1`, the Potency result was “inactive”.

As for `NC(CCP(=O)(O)O)C(=O)O` (centres undefined), the Potency entry is “inactive”.

As to `C[C@@H]1O[C@H](C[N+](C)(C)C)C[C@H]1O`, the Potency entry was “inactive”.

With `NCCc1c[nH]c2ccccc12`, the Potency entry was “inactive”.

As for `NC(=NCCC[C@H](N)C(=O)O)N[N+](=O)[O-]`, the Potency result was “inactive”.

With `Nc1ccc(Cl)cc1N`, the Potency entry was “inactive”.

Take `CCC(=O)O[C@@H]1C=C2CCC3C(CCC4(C)C3CC[C@@H]4OC(=O)CC)C2CC1` (some centres undefined): the Potency result was “inactive”.

`CCOP(=O)(NC(C)C)Oc1ccc(SC)c(C)c1` (centres undefined): the Potency result was “inactive”.

`CC(=O)N(C)c1cccc(-c2ccnc3c(C(=O)c4cccs4)cnn23)c1`: the Potency result is “inactive”.

Take `C=CCC1=C(C)C(OC(=O)C2C(C=C(C)C)C2(C)C)CC1=O` (centres undefined): the Potency entry is “inactive”.

`O=[N+]([O-])c1c2ccccc2cc2ccccc12`: the Potency result was “inactive”.

Take `CC(C)Oc1cccnc1N(C)C1CCN(Cc2ccccc2)CC1`: the Potency entry is “inactive”.

As for `C[C@]12CCC3C(CC[C@H]4C[C@H](O)CC[C@]34C)C1CC[C@@H]2C(=O)CO` (some centres undefined), the Potency entry was “inactive”.

As for `CC1(C)CC/C(=C/c2ccc(Cl)cc2)C1(O)Cn1cncn1` (centres undefined), the Potency result is “inactive”.

For `Cn1cnc(CCN)c1`, the Potency entry is “inactive”.

Regarding `C=CCN1CC[C@]23CCCCC2[C@H]1Cc1ccc(O)cc13` (some centres undefined), the Potency result is “inactive”.

In the case of `NCCc1c[nH]c2ccc(O)cc12`, the Potency entry was “inactive”.

Take `CS(=N)(=O)CC[C@H](N)C(=O)O` (some centres undefined): the Potency result was “inactive”.

On to `NC1CCc2cc(O)c(O)cc2C1` (centres undefined), for which the Potency entry is “inactive”.

Consider `CCCN(CCC)C1CCc2ccc(O)cc2C1` (centres undefined), for which the Potency entry is “inactive”.

Turning to `NC(N)=NOCCC(N)C(=O)O` (centres undefined), the Potency entry is “inactive”.

On to `CC(C)Oc1cccc(NC(=O)c2ccccc2C(F)(F)F)c1`, for which the Potency entry was “inactive”.

With `O=C(Nc1ccccc1-c1ccc(Cl)cc1)c1cccnc1Cl`, the Potency entry is “inactive”.

With `CCCN(CCC)[C@@H]1CCc2ccc(O)cc2C1`, the Potency entry is “inactive”.

For `CC1=C(C(=O)O)N2C(=O)[C@@H](N)[C@H]2SC1`, the Potency entry was “inactive”.

With `Cc1nccc2c1[nH]c1ccccc12`, the Potency result was “inactive”.

Another test has as its target Tyrosine-protein phosphatase non-receptor type substrate 1 (Homo sapiens) + Leukocyte surface antigen CD47 (Homo sapiens) (UniProt P78324+Q08722). Kind of test: CD47-SIRPalpha protein protein interaction - LANCE assay qHTS validation (AID 1347057; active = well fitted curve in the direction sought with a large enough effect in the signal ratio, with a control signal flat, not every such curve was filed as active; the % refers to the signal ratio). Conditions: Recombinant CD47-His / biotin-SIRPalpha, TR-FRET ratio; series mostly up to 38.3 µM. An outline of the steps: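 Inhibition of soluble CD47/SIRPalpha ectodomain association by titrated compounds, measured as 665/615 nm time-resolved FRET ratio after sequential 30 min room-temperature incubations.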
Turning to `NCc1cc(=O)[nH]o1`, the result was inactive.

As for `Clc1cnc(Oc2ccc(Oc3ncc(Cl)cc3Cl)cc2)c(Cl)c1`, the result was inactive.

As for `NC(CP(=O)(O)O)C(=O)O` (centres undefined), the result was inactive.

In the case of `CNCCc1ccc(O)c(O)c1`, the result was inactive.

For the compound `O=C(O)CC[N+](=O)[O-]`, the result was inactive.

Consider `c1ccc2sc(C3(N4CCCCC4)CCCCC3)cc2c1`, for which the result was inactive.

In the case of `NC(CCP(=O)(O)O)C(=O)O` (centres undefined), the result was inactive.

In the case of `C[C@@H]1O[C@H](C[N+](C)(C)C)C[C@H]1O`, the result was inactive.

In the case of `NCCc1c[nH]c2ccccc12`, the result was inactive.

For `NC(=NCCC[C@H](N)C(=O)O)N[N+](=O)[O-]`, the outcome was inactive.

For `COc1cc(C(O)CN)ccc1O` (centres undefined), the result was inactive.

Regarding `CC(C)Oc1cccnc1N(C)C1CCN(Cc2ccccc2)CC1`, the result was inactive.

For `C[C@]12CCC3C(CC[C@H]4C[C@H](O)CC[C@]34C)C1CC[C@@H]2C(=O)CO` (some centres undefined), the result was inactive.

Regarding `Cn1cnc(CCN)c1`, the outcome was inactive.

For the compound `C=CCN1CC[C@]23CCCCC2[C@H]1Cc1ccc(O)cc13` (some centres undefined), the outcome was inactive.

Regarding `NCCc1c[nH]c2ccc(O)cc12`, the result was inactive.

Turning to `O=C(O)Cc1cnc[nH]1`, the outcome was inactive.

On to `CS(=N)(=O)CC[C@H](N)C(=O)O` (some centres undefined), for which the outcome was inactive.

For `NC1CCc2cc(O)c(O)cc2C1` (centres undefined), the outcome was inactive.

Regarding `CCCN(CCC)C1CCc2ccc(O)cc2C1` (centres undefined), the outcome was inactive.

For the compound `NC(N)=NOCCC(N)C(=O)O` (centres undefined), the result was inactive.

Consider `CCCN(CCC)[C@@H]1CCc2ccc(O)cc2C1`, for which the result was inactive.

For the compound `Cc1nccc2c1[nH]c1ccccc12`, the result was inactive.

`C[N+]1(C)C2CCC1CC(OC(=O)C(CO)c1ccccc1)C2` (centres undefined): the result was inactive.

Values taken from PubChem BioAssay (NCATS).
